Results on 40 molecules are retold here after PubChem BioAssay.

A number with no mark means an inactive call. No rule for the calls is given here. Where a SMILES comes first, the peptide text is derived from it. The star is where a group is joined. Cbz = O=C(OCc1ccccc1)*

The test system of the test is Aerobactin synthetase IucA (Klebsiella pneumoniae, hypervirulent). The test is described as follows: biochemical IucA inhibition screen of LOPAC library by absorbance (AID 1346212).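 Also: 100% = no compound wells and 0% = no enzyme wells.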 Particulars: IucA enzyme assay, absorbance (OD) readout; hits give low values;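 tested at 8 µM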.
Take `[N-]=[N+]=Nc1ccc(C(=O)CSC[C@H](NC(=O)CC[C@H](N)C(=O)O)C(=O)NCC(=O)O)cc1`: the remaining activity was 116%.
Turning to `O=C(O)CP(=O)(O)O`, the remaining activity was 89.1%.
In the case of `Ic1ccc(N2CCN(Cc3c[nH]c4ncccc34)CC2)cc1`, the remaining activity is 115%.
As for `Cc1cc(C)c(/C=C2\C(=O)Nc3ccccc32)[nH]1`, the remaining activity was 118%.
Next, `C=C1C(=O)O[C@@H]2[C@H]3O[C@]3(C)CC/C=C(\C)CC[C@@H]12`: 119%; `CC[C@@H]1Cc2cc(O)ccc2C2=C1c1ccc(O)cc1C[C@H]2CC`: 89.7%.
On to `Brc1c(Br)c(Br)c2[nH]cnc2c1Br`, for which the remaining activity is 110%.
As for `Cc1ccc(=O)n(-c2ccccc2)c1`, the remaining activity is 120%.
For the molecule `O=c1[nH]c2ccccc2n1CCCN1CCN(C(c2ccccc2)c2ccccc2)CC1`, the remaining activity is 116%.
Turning to `NC1=NCC2c3ccccc3Cc3ccccc3N12` (stereo not given), the remaining activity is 91.6%.
As to `O=C(c1ccc2c(c1)OCCO2)N1CCCCC1`, the remaining activity is 87.4%.
On to `Cc1ccc(S(=O)(=O)N[C@@H](Cc2ccccc2)C(=O)CCl)cc1`, for which the remaining activity is 107%.
With `Cn1ccc2cc(NC(=O)Nc3cccnc3)ccc21`, the remaining activity was 117%.
Next, `C=CCn1c(=O)c2c(nc(-c3ccc(S(=O)(=O)O)cc3)n2C)n(C)c1=O`: 128%; `Fc1cccc(/C=N/N=C/c2cccc(F)c2)c1`: 123%.
For `CO/N=C(\C(=O)N[C@@H]1C(=O)N2C(C(=O)O)=C(COC(C)=O)CS[C@H]12)c1csc(N)n1` (stereo in doubt), the remaining activity was 123%.
As to `CC(C)COC(=O)OCN1C(=O)CN(CCN2CC(=O)N(COC(=O)OCC(C)C)C(=O)C2)CC1=O`, the remaining activity is 96.8%.
As for `N#CC(=C(/N)Sc1ccccc1N)/C(C#N)=C(\N)Sc1ccccc1N`, the remaining activity was 104%.
Regarding `NC(=O)c1ncn([C@@H]2O[C@H](CO)[C@@H](O)[C@H]2O)c1O`, the remaining activity was 122%.
With `Cc1nc2sccn2c(=O)c1CCN1CCC(=C(c2ccccc2)c2ccc(F)cc2)CC1`, the remaining activity is 123%.
Next, `CC(=O)c1ccc(S(=O)(=O)NC(=O)NC2CCCCC2)cc1`: 127%.
Regarding `O=c1[nH]c(=O)c2nc3ccccc3nc2[nH]1`, the remaining activity was 114%.
As for `O=C[C@H](Cl)[C@@H](O)[C@H](O)[C@H](O)CO`, the remaining activity is 101%.
Consider `COC(=O)c1c(-c2cc(OC)c(OC)c(OC)c2)c2ccnc(OCc3ncccn3)c2c(=O)n1Cc1ccnc(C)c1`, for which the remaining activity is 101%.
In the case of `C[C@@H]1C(=O)NC2=Nc3cccc(Cl)c3CN21`, the remaining activity is 121%.
`N#Cc1cc([N+](=O)[O-])c2sc(C(N)=O)[n+]([O-])c2c1`: the remaining activity was 106%.
In the case of `CC[C@]1(O)C[C@H]2CN(CCc3c([nH]c4ccccc34)[C@@](C(=O)OC)(c3cc4c(cc3OC)N(C=O)[C@H]3[C@@](O)(C(=O)OC)[C@H](OC(C)=O)[C@]5(CC)C=CCN6CC[C@]43[C@@H]65)C2)C1`, the remaining activity is 109%.
As to `Nc1ncnc2c1ncn2C1CCCC1`, the remaining activity was 120%.
Take `CNCCc1cnc(CCC(c2ccccc2)c2ccccc2)[nH]1`: the remaining activity was 110%.
On to `c1ccc2nc(C3=NCCN3)ccc2c1`, for which the remaining activity was 121%.
For `Nn1nnc2ccccc21`, the remaining activity was 115%.
Consider `N#C/C(=C\c1ccc(O)c(O)c1)C(=O)NCCCc1ccccc1`, for which the remaining activity was 103%.
Next, `CCN1/C(=C/C(C)=O)Sc2ccc(OC)cc21`: 123%; `Nc1ncnc2n[nH]c(Nc3ccc(F)cc3)c12`: 101%; `Nc1ccc(-c2nc3ccc(-c4nc5ccc(N)cc5[nH]4)cc3[nH]2)cc1`: 114%.
On to `CCCn1cnc2c1c(=O)n(CCCCC(C)=O)c(=O)n2C`, for which the remaining activity is 93.8%.
On to `Cc1cccc(C#Cc2ccccc2)n1`, for which the remaining activity was 123%.
In the case of `Cn1ccc2cc3c(cc21)CCN3C(=O)Nc1cccnc1`, the remaining activity is 102%.
As for `CC(C)[C@H](NC(=O)OCc1ccccc1)C(=O)N[C@H](C=O)Cc1ccccc1` (Cbz-Val-Phe-aldehyde), the remaining activity was 106%.
On to `O=C(Nc1ccccc1)c1cc([N+](=O)[O-])ccc1Cl`, for which the remaining activity was 115%.

For orientation: remaining activity means the signal under treatment as a percentage of the control signal.
